Measurements as given in PubChem BioAssay (NCI).
This is part of a sample that, as a whole, favours compounds with a hit. Of some 79,000 tested, about 15% had one in any assay. A number with no mark means an inactive call. Calls of active or inactive are those of the source. No stated cut-off is given here; in the data, active means growth inhibition above about 70%; inactive means the rest.

Experiment: NCI Yeast Anticancer Drug Screen. Data for the CLN2oe strain (AID 163);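 further: 0% = growth of vehicle-only control cultures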
Settings: S. cerevisiae CLN2oe strain, hits give high values
Description: Growth inhibition of yeast strains with defined genetic alterations is measured as a screen for potential anti-cancer activity. Selected strains with alterations in DNA damage repair or cell cycle control were exposed to compounds and growth inhibition was measured relative to vehicle treated controls. The strain used in this assay is CLN2oe

| SMILES | growth inhibition (at 1.2 µM) | growth inhibition (at 3.7 µM) | growth inhibition (at 11.0 µM) | growth inhibition (at 33.0 µM) | growth inhibition (at 100.0 µM) |
| --- | --- | --- | --- | --- | --- |
| c1ccc2cc(NCNc3ccc4ccccc4c3)ccc2c1 | -3% | -3% | -6% | -1% | 6% |
| COc1ccc(C/C=N/Nc2ccc([N+](=O)[O-])cc2)cc1OC | 8% | 6% | 12% | 1% | 20% |
| CC12C(=O)OC(=O)C(c3ccccc31)c1ccccc12 | -9% | -8% | -10% | -11% | -10% |
| Oc1ccc2ccccc2c1CCc1c(O)ccc2ccccc12 | 7% | 4% | 97% (active) | 92% (active) | 82% (active) |
| CCCOC(=O)C(F)C(Br)C(=O)OCCC (stereo not given) | 48% | 87% (active) | 97% (active) | 97% (active) | 98% (active) |
| Cc1cc(-c2cc(C)c(O)c(C(C)(C)C)c2)cc(C(C)(C)C)c1O | -51% | -62% | -42% | 15% | 73% (active) |
| C[C@]12CC[C@H](O)CC1=CC[C@@H]1C2CC[C@]2(C)C(=O)NC(=O)CC12 (stereo not given in full) | -36% | -45% | -48% | 67% | 91% (active) |
| NC(=S)NC(=S)Nc1ccccc1 | -19% | -22% | -16% | -18% | -13% |
